Results as given in PubChem BioAssay (NCI).
About 83,000 compounds went through this panel and 20% of them were active in at least one assay; those are over-represented in the sample as a whole.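 The endpoint reported here, percent growth, reads 100 for growth as untreated, 0 for no net growth and -100 for all cells dead.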 Unmarked numbers belong to inactive results. Active and inactive are the calls of the source. How the source made its calls: active means growth percent below 10; inactive means the rest.

Assays:
Assay in all cases: NCI-60 one-dose screen, 48 h (100 = growth as untreated, 0 = no growth, -100 = all killed)
Conditions in all cases: 10 µM unless noted
[1] = test system: SR leukemia
[2] = test system: RPMI-8226 leukemia
[3] = test system: OVCAR-8 ovarian
[4] = test system: OVCAR-5 ovarian
[5] = test system: OVCAR-4 ovarian
[6] = test system: SK-OV-3 ovarian
[7] = test system: IGROV1 ovarian
[8] = test system: OVCAR-3 ovarian
[9] = test system: HS 578T breast
[10] = test system: NCI/ADR-RES ovarian

Row | SMILES | growth [1] | growth [2] | growth [3] | growth [4] | growth [5] | growth [6] | growth [7] | growth [8] | growth [9] | growth [10]
1 | COc1cc(CNS(=O)(=O)c2ccc(C)cc2)ccc1OCc1cn(-c2ccc(F)cc2)nn1 | 78.9% | 61.1% | 95.5% | 102% | 72.2% | 85.2% | 94.1% | 91.1% | 97.8% | 85.8%
2 | CCOC(=O)c1cn2ncnc(Oc3ccc(NC(=O)NC4CCCCC4)c(Cl)c3)c2c1C | 73.8% | 90.9% | 74% | 93.5% | -0.664% (active) | 108% | 81.4% | 109% | 36.1% | 59%
3 | O=C(c1ccc(-c2ccccc2)cc1)c1ccc([N+](=O)[O-])cc1 | 86.8% | 66.1% | 104% | 120% | 105% | -100% (active) | 101% | 104% | 110% | 114%
4 | COc1cc(-c2cc(-c3ccc(N(C)C)cc3)nc(N3CCC(O)CC3)c2C#N)cc(OC)c1OC | 13.4% | -5.93% (active) | 16.4% | 20.6% | 50.8% | 35.3% | 7.25% (active) | -14.6% (active) | 17% | 14.9%
5 | O=C(CSc1nc(-c2ccccc2)[nH]c1S(=O)(=O)c1ccccc1)NC1CC1 | 92.1% | 90.1% | 97.2% | 109% | 95% | 13.4% | 107% | 102% | 99.2% | 83.1%
6 | Nc1ncnc2c1N=C(c1ccc3c(c1)OCO3)CC(c1ccc([N+](=O)[O-])cc1)N2 (stereo not given) | 45.6% | 46.2% | 87.3% | 75.8% | 99% | 86% | 3.46% (active) | 103% | 74% | 82%
7 | C=CCn1c(SCC(=O)Nc2ccc(C(=O)/C=C/c3ccc(Cl)cc3)cc2)nnc1-c1cc(-c2ccc(S(N)(=O)=O)cc2)nc2ccccc12 | 79.5% | 5.47% (active) | 55.5% | 96.7% | 90.2% | 93.7% | 87.7% | 82.8% | 98.2% | 100%
8 | O=C1/C(=C/c2ccc(Cl)c(Cl)c2)CN(C(=O)C(Cl)Cl)C/C1=C\c1ccc(Cl)c(Cl)c1 | 4.68% (active) | -27.9% (active) | 0.621% (active) | -69.1% (active) | -16.8% (active) | 25.2% | -74.3% (active) | -97.9% (active) | -5.11% (active) | 3.64% (active)
9 | COc1ccc(-c2nc(/C=C3\SC(=NCc4ccccc4)NC3=O)c3ccccn23)cc1 | 3.32% (active) | -3.83% (active) | -24.6% (active) | -15% (active) | -71.9% (active) | -46.7% (active) | -44.7% (active) | -88.5% (active) | -35.3% (active) | -4.46% (active)
10 | O=C(CSc1nnc2n1S(=O)(=O)c1ccccc1N2c1ccccc1)Nc1nc2ccc(F)cc2s1 | 62.9% | 76.5% | 84.9% | 94.7% | 99.5% | 108% | 34.7% | 106% | 101% | 92.8%
11 | CC(C)NC1CCC(Nc2ccnc3cc(Cl)ccc23)CC1 (stereo not given) | 84% | 76% | 91.7% | 104% | 79.5% | 93% | 109% | 109% | 96.6% | 108%
12 | CC/C(=C(/c1ccc(Cl)cc1)c1ccc(OCCN2CCCC2)cc1)c1ccc(OC)cc1 | -16.1% (active) | 12.2% | 69.4% | 72.9% | 72.6% | 101% | 81.8% | 78.7% | 100% | 66.7%
13 | O=C1c2cccc(NCCN=Cc3cc(O)ccc3O)c2C(=O)c2c(NCCN=Cc3cc(O)ccc3O)cccc21 | 40.4% | -60.1% (active) | 7.56% (active) | -28.1% (active) | -47% (active) | 73.4% | -6.03% (active) | -48.8% (active) | -37.6% (active) | 42.9%
14 | CN1C(=O)/C(=C/c2ccc(C(=O)Nc3ncc(Cc4ccc(Cl)cc4)s3)cc2)SC1=S | 43.2% | 61.3% | 60.4% | 58.1% | 54.9% | 58% | 44.4% | 27.2% | 42% | 37.5%
